Drawing on PubChem BioAssay (EPA / NIEHS), this text covers outcome and AC50 for nine compounds.

Inconclusive results are not listed. The source made the active and inactive calls. The calls were made as follows, unless noted: active = hit-call score of the fitted dose curve at least 0.9, where 1 is the maximum; inconclusive = response in the unintended direction; inactive = score below 0.9.

Usually AC50 stands for the midpoint of the concentration-response curve, whichever way the signal moves.

The target of assay [1] is Retinoic acid receptor alpha (Homo sapiens) (UniProt P10276). Description: ATG_DR5_RAR_CIS: Attagene CIS-FACTORIAL HepG2 Assay for human Retinoic Acid Receptor Alpha (RARE), DR5 submotif (AID 2282934; active = hit-call score of the fitted dose curve at least 0.9, where 1 is the maximum; inactive = score below 0.9). The following applies: HepG2 Attagene cis-factorial RARE DR5 reporter, mRNA; actives raise or lower the signal. The procedure, abridged: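 Read-out: DR5-driven reporter transcript measured by RT-PCR, 6-FAM primer extension, HpaI digest and capillary electrophoresis. Human HepG2 liver cells carry transiently transfected cis-element reporter constructs; dosing lasts 24 h. Gain or loss of signal fitted against DMSO baseline.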
Sequence of Retinoic acid receptor alpha (Homo sapiens) (P10276 whole entry, looked up): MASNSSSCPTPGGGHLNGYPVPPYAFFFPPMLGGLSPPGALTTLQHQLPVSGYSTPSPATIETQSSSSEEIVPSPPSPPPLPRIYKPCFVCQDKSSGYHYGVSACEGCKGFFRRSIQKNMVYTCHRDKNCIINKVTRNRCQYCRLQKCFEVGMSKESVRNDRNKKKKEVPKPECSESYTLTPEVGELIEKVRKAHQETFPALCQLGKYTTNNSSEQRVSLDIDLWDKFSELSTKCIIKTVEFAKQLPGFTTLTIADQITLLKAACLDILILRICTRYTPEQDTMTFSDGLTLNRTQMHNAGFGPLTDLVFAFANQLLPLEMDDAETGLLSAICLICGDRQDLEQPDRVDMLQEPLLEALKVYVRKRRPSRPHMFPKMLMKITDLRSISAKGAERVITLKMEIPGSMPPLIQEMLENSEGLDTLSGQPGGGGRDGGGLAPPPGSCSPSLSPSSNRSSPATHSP

Assay [2] is described as follows: ATG_FoxO_CIS: Attagene CIS-FACTORIAL HepG2 Assay for human Forkhead box O (FoxO) (AID 2282943; active = hit-call score of the fitted dose curve at least 0.9, where 1 is the maximum; inactive = score below 0.9). The following applies: HepG2 Attagene cis-reporter, FoxO element, mRNA; actives raise or lower the signal. An outline of the steps: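 Read-out: fluorescence of 6-FAM-labelled reporter cDNA fragments resolved by capillary electrophoresis. Transiently transfected HepG2 cells were dosed for 24 h; activity fitted in both directions relative to DMSO controls.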

Assay [3] can be described thus: ATG_GRE_CIS: Attagene CIS-FACTORIAL HepG2 Assay for human Glucocorticoid Response Elements (GRE) (AID 2282947; active = hit-call score of the fitted dose curve at least 0.9, where 1 is the maximum; inactive = score below 0.9). The following applies: HepG2 GRE cis-reporter, Attagene multiplex mRNA; actives raise or lower the signal. An outline of the steps:
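Read-out: fluorescent reporter-transcript fragments separated by capillary electrophoresis after RT-PCR. Transiently transfected HepG2 cells carrying cis-element-driven reporter units were dosed for 24 h; gain or loss of signal fitted against DMSO control.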

Assay [4] in a line: ATG_PBREM_CIS: Attagene CIS-FACTORIAL HepG2 Assay for human Phenobarbital-responsive Enhancer Module (PBREM) (AID 2282955; active = hit-call score of the fitted dose curve at least 0.9, where 1 is the maximum; inactive = score below 0.9). The following applies: HepG2 PBREM cis-reporter, Attagene multiplexed transcription; actives raise or lower the signal. The procedure, abridged: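 Fluorescence of labelled reporter cDNA fragments, resolved by capillary electrophoresis, gives mRNA induction in transfected HepG2 cells treated for 24 h; DMSO serves as negative control and baseline.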

Assay [5] has as its target Hepatocyte nuclear factor 4-alpha (Homo sapiens) (UniProt P41235). Description: ATG_HNF4a_TRANS: Attagene TRANS-FACTORIAL HepG2 Assay for human Hepatocyte Nuclear Factor 4 alpha (HNF4a) (AID 2282982). The settings on record: HepG2 HNF4a transactivation reporter, mRNA readout. The procedure, abridged: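 Transient MRTU transfection of HepG2, 24 h dosing. Readout: reporter mRNA via RT-PCR + capillary electrophoresis, fluorescence; activity fit upward relative to DMSO control.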

Assay [6] can be described thus: ATG_M_32_TRANS: Attagene TRANS-FACTORIAL HepG2 Assay for M32 Transcription Factor (Internal Marker) (AID 2282984).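 Also: transcript level of a background control reporter unit measured by RT-PCR and capillary electrophoresis.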 The settings on record: HepG2 Attagene TRANS M32 internal marker reporter. The procedure, abridged: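 Read-out: fluorescent reporter cDNA fragments resolved by capillary electrophoresis after RT-PCR of total RNA. Transfected HepG2 cells were exposed to chemical for 24 h. Activity scored in the positive direction relative to DMSO.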

A short description of assay [7]: ATG_NFI_CIS: Attagene CIS-FACTORIAL HepG2 Assay for human Nuclear Factor I (NFI) (AID 2282989; active = hit-call score of the fitted dose curve at least 0.9, where 1 is the maximum; inactive = score below 0.9). The following applies: HepG2 cis-regulatory reporter, NFI response element transcription; actives raise or lower the signal. The procedure, abridged: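 Reporter transcripts were measured by RT-PCR with fluorescent primer extension and capillary electrophoresis 24 h post-treatment. HepG2 cells carried transiently transfected cis-regulated reporter constructs reporting endogenous factor activity; gain or loss fitted against DMSO baseline.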

Assay [8] is described as follows: ATG_NF_kB_CIS: Attagene CIS-FACTORIAL HepG2 Assay for human Nuclear Factor Kappa B (NF-kB) (AID 2282991; active = hit-call score of the fitted dose curve at least 0.9, where 1 is the maximum; inactive = score below 0.9). The following applies: HepG2 Attagene cis-factorial NF-kB reporter mRNA; actives raise or lower the signal. The procedure, abridged: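 Endogenous transcription factor activity in HepG2 was captured via cis-regulated reporter constructs; after 24 h dosing, reporter mRNA was reverse-transcribed, amplified, fluorescently labelled and sized by capillary electrophoresis, with activity fitted bidirectionally relative to DMSO.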

Assay [9] deals with human Retinoid X Receptor beta (RXRb), RXRB (gene 6257) (UniProt P28702). Description: ATG_RXRb_TRANS: Attagene TRANS-FACTORIAL HepG2 Assay for human Retinoid X Receptor beta (RXRb) (AID 2283013). The procedure, abridged: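 After a 24 h incubation with test chemical, transfected HepG2 cells carrying NR-Gal4 fusions and GAL4-UAS reporter transcription units yield RNA whose reporter cDNA is FAM-labelled, HpaI-cut and sized by capillary electrophoresis; increases over DMSO are scored.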
Sequence of human Retinoid X Receptor beta (RXRb), RXRB (gene 6257) (P28702 whole entry, looked up, the tested form may be a part): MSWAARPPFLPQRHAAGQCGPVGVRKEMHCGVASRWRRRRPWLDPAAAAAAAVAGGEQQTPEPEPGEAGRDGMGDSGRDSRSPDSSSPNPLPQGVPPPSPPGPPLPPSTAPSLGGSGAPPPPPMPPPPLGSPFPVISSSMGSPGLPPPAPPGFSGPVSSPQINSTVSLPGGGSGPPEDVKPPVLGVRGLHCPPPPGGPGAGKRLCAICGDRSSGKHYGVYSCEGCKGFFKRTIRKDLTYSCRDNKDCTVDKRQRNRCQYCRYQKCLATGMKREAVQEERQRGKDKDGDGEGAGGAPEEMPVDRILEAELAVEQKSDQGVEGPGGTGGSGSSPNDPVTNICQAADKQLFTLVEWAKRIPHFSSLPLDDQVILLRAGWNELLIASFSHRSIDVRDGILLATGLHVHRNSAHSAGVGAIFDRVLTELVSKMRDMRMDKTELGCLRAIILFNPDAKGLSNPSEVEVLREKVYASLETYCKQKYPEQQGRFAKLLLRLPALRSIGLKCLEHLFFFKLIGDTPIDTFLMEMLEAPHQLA

Assay [10] is described as follows: TOX21_p53_BLA_p2_viability: Viability Assessment in the Tox21 HCT-116 p53 Agonism Beta-lactamase Assay, Phase 2 (AID 2283591).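 Also: compound exposure lasted 16 h at 37 °C; actives lower the ATP signal meaning cytotoxicity.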 An outline of the steps:
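HCT116 p53-bla cells, 4000/well, dosed after 5 h plating (217-fold dilution of DMSO stocks) and incubated 16 h at 37C. Viability taken as cellular ATP by CellTiter-Glo luminescence after 30 min RT; signal loss marks cytotoxicity.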

Assay [11] deals with Cellular tumor antigen p53 (Homo sapiens) (UniProt P04637). Description: TOX21_p53_BLA_p2_ratio: Tox21 HCT-116 p53 Agonism Beta-lactamase Assay, Ratio, Phase 2 (AID 2283592). An outline of the steps:
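DMSO-normalized, positive-direction endpoint derived from the 460 nm/530 nm FRET ratio in HCT116 p53 beta-lactamase reporter cells exposed 16 h at 37C and loaded with CCF4-AM for 2 h.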

Assay [12] has the same target. Description: TOX21_p53_BLA_p3_ratio: Tox21 HCT-116 p53 Agonism Beta-lactamase Assay, Ratio, Phase 3 (AID 2283596). An outline of the steps:
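Cells were seeded at 4000/well, rested 5 h at 37C, then dosed with DMSO compound solutions (217-fold dilution) for 16 h. CCF4-AM substrate was loaded for 2 h at room temperature, and the 460/530 nm emission ratio was fitted for gain of signal versus DMSO.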

The target is the same in assay [13]. Description: TOX21_p53_BLA_p5_ratio: Tox21 HCT-116 p53 Agonism Beta-lactamase Assay, Ratio, Phase 5 (AID 2283599). An outline of the steps: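 HCT-116 p53-bla cells (4000/well) plated 5 h, dosed with compound (217-fold DMSO dilution) for 16 h at 37 C; CCF4-AM substrate 2 h at room temperature. Activity is the 460/530 nm emission ratio (405 nm excitation), fitted in gain-of-signal direction versus DMSO.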

The nature of assay [14]: TOX21_p53_BLA_p5_viability: Viability Assessment in the Tox21 HCT-116 p53 Agonism Beta-lactamase Assay, Phase 5 (AID 2283600). The procedure, abridged: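 Here cell health was gauged by ATP levels in wells holding 4000 cells, each treated 16 h with DMSO-delivered compounds at 217-fold dilution; reduced luminescence marked toxicity.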
For assay [15], the target named is Cellular tumor antigen p53 (Homo sapiens) (UniProt P04637). Description: TOX21_p53_BLA_p4_ratio: Tox21 HCT-116 p53 Agonism Beta-lactamase Assay, Ratio, Phase 4 (AID 2283601). An outline of the steps:
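HCT-116 p53 beta-lactamase reporter cells (4000/well) preincubated 5 h, then compound (217-fold dilution of DMSO stock) for 16 h at 37C. CCF4-AM substrate added 2 h at room temperature; 460/530 nm emission ratio fitted upward versus DMSO.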

For assay [16], the target named is Hepatocyte nuclear factor 3-beta (Homo sapiens) (UniProt Q9Y261). Description: ATG_FoxA2_CIS: Attagene CIS-FACTORIAL HepG2 Assay for human Forkhead box A2 (FOXA2) (AID 2282942; active = hit-call score of the fitted dose curve at least 0.9, where 1 is the maximum; inactive = score below 0.9). The following applies: HepG2 cis-reporter transcription factor activity, 24 h; actives raise or lower the signal. An outline of the steps:
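Endogenous transcription factor activity was read in HepG2 cells carrying transiently transfected cis-promoter reporter units. After 24 h dosing, reporter mRNA was quantified by RT-PCR and capillary electrophoresis, and values fitted bidirectionally versus DMSO.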

Assay [17] in a line: ATG_RORE_CIS: Attagene CIS-FACTORIAL HepG2 Assay for human RAR-related Orphan Receptor Element (RORE) (AID 2282959; active = hit-call score of the fitted dose curve at least 0.9, where 1 is the maximum; inactive = score below 0.9). The following applies: HepG2 Attagene cis-factorial RORE reporter, mRNA; actives raise or lower the signal. An outline of the steps:
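Cells were HepG2 carrying transfected cis-regulated reporter constructs, dosed for 24 hours. Total RNA was reverse-transcribed and reporter cDNA amplified, fluorescently labeled and sized by capillary electrophoresis. Activity was fitted bidirectionally relative to DMSO.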

Assay [18] can be described thus: ATG_SREBP_CIS: Attagene CIS-FACTORIAL HepG2 Assay for human Sterol Regulatory Element Binding (SREBP) (AID 2282962; active = hit-call score of the fitted dose curve at least 0.9, where 1 is the maximum; inactive = score below 0.9). The following applies: HepG2 Attagene cis-factorial SREBP reporter, mRNA; actives raise or lower the signal. The procedure, abridged: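 Readout: fluorescent reporter-transcript peaks resolved by capillary electrophoresis after RT-PCR. Cells were human HepG2 carrying transfected cis-promoter reporter constructs, dosed for 24 h. Gain or loss of signal was fitted against DMSO controls.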

The target in assay [19] is human Peroxisome Proliferator-activated Receptor alpha (PPARa), PPARA (gene 5465) (UniProt Q07869). Description: ATG_PPARa_TRANS: Attagene TRANS-FACTORIAL HepG2 Assay for human Peroxisome Proliferator-activated Receptor alpha (PPARa) (AID 2283001).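 As to AC50: potency for gain of reporter signal over DMSO so agonist or activator.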 An outline of the steps:
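Transient HepG2 transfection, GAL4-UAS reporters, NR-Gal4 chimeras; 24 h compound exposure. Readout: reporter transcripts by RT-PCR, 6-FAM primer extension, HpaI digest, capillary electrophoresis. Positive direction vs DMSO baseline.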

Assay [20] can be described thus: TOX21_p53_BLA_p3_viability: Viability Assessment in the Tox21 HCT-116 p53 Agonism Beta-lactamase Assay, Phase 3 (AID 2283593).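 Also: cells exposed to compound for 16 h before reading.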 The procedure, abridged: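 HCT116 cells, 4000/well, dosed 5 h after plating by pin transfer (217-fold dilution from DMSO stock) and incubated 16 h at 37C, 5% CO2. Viability read as ATP luminescence with CellTiter-Glo after 30 min at room temperature.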

Sequence of human Peroxisome Proliferator-activated Receptor alpha (PPARa), PPARA (gene 5465) (Q07869 whole entry, looked up, the tested form may be a part): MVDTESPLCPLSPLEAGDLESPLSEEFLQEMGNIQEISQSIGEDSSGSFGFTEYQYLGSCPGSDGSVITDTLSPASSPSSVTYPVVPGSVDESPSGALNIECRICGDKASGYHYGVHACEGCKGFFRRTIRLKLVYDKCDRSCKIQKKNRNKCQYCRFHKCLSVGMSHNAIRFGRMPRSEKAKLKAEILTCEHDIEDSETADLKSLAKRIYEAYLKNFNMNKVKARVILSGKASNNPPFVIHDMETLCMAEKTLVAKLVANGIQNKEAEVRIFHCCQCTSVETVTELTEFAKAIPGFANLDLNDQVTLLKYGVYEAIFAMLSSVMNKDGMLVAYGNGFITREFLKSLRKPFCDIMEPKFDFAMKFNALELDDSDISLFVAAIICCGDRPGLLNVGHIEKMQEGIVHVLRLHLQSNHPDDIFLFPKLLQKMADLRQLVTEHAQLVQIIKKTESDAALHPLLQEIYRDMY
Sequence of Cellular tumor antigen p53 (Homo sapiens) (P04637 whole entry, looked up): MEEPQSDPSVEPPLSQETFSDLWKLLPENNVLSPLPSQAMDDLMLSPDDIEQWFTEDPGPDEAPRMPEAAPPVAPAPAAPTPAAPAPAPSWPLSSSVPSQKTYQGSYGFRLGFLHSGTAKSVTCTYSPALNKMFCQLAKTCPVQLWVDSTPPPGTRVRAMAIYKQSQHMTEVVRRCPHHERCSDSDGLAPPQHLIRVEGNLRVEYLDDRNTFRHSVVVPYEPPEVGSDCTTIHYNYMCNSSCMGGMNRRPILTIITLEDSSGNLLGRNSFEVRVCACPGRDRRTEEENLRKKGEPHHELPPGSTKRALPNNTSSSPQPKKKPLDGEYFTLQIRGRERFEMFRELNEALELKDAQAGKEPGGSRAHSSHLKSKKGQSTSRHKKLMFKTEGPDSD
Sequence of Hepatocyte nuclear factor 4-alpha (Homo sapiens) (P41235 whole entry, looked up): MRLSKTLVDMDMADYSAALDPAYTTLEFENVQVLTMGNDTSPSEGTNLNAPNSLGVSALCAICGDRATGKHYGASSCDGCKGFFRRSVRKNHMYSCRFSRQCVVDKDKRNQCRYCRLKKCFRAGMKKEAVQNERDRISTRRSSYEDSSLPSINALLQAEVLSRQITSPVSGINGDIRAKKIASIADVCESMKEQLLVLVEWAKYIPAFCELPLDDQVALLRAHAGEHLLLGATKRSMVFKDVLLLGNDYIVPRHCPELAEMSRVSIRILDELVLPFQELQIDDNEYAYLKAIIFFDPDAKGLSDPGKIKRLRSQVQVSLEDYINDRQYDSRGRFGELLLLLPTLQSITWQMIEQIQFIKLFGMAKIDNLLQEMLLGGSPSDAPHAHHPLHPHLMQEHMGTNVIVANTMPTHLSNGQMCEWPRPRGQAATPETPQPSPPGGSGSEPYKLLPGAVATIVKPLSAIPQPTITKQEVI
Sequence of Hepatocyte nuclear factor 3-beta (Homo sapiens) (Q9Y261 whole entry, looked up): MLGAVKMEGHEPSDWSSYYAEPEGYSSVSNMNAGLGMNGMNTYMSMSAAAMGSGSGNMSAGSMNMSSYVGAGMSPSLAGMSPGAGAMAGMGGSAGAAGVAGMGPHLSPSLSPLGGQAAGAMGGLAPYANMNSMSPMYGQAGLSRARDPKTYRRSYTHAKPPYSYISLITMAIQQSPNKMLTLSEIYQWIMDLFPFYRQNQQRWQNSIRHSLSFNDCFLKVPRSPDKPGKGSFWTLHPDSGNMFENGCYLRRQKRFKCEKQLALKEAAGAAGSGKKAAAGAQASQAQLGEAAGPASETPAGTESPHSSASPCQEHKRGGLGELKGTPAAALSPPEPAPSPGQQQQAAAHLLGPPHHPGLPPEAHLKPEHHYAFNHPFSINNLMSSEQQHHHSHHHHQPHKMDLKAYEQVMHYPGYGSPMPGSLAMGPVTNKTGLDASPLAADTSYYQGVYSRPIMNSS

Regarding `NC(=O)c1ccc([N+](=O)[O-])cc1Cl`, the result in [1], in [2], in [3], in assay [4], in assay [5] and in [6] was inactive. Besides, the outcome in assay [7], in assay [8], in assay [9], in [10], in assay [11] and in assay [12] was inactive. Further, the outcome in [13], in assay [14] and in assay [15] was inactive.
For the compound `C=C(C)C(=O)OCC1CCCO1` (stereo unspecified), the compound was classed as inactive in [1], in assay [16], in assay [2], in assay [3], in assay [4] and in [17]. Further, the outcome in assay [18], in [5], in [6], in [7], in assay [19] and in assay [9] was inactive. In addition, the call in assay [10], in assay [20], in assay [13], in assay [14] and in [15] was inactive.
Regarding `CNC[C@H](O)[C@@H](O)[C@H](O)[C@H](O)CO`, the result in assay [1], in assay [16], in [2], in assay [4], in assay [17] and in [18] was inactive. Besides, the outcome in assay [6], in assay [8], in assay [19], in assay [10], in assay [11] and in [20] was inactive. The result in assay [12], in assay [13], in [14] and in assay [15] was inactive.
`CC/C=C\CC/C=C/C(OCC)OCC`: the call in [1], in [2], in assay [3], in assay [4], in assay [18] and in assay [5] was inactive. For the same compound, the result in assay [6], in [7], in [19] and in [13] was inactive. For the same compound, the concentration at half-maximal activity (AC50) in assay [8] is 100 µM (active).
For `COCCCN`, the compound was classed as inactive in assay [2], in [3], in assay [4], in [5], in assay [6] and in assay [7]. For the same compound, the compound was called inactive in assay [8], in assay [19], in assay [9], in [10], in assay [11] and in assay [20]. The outcome in assay [12], in assay [13], in assay [14] and in assay [15] was inactive.
Take `CC(=O)CCc1ccccc1`: the outcome in assay [1], in [16], in [2], in assay [4], in assay [17] and in assay [18] was inactive. The compound was classed as inactive in assay [8], in assay [19], in [10], in assay [11], in [20] and in assay [12]. Besides, the result in [13], in [14] and in [15] was inactive.
Take `CCCCCCC1CCCC(=O)O1` (stereo unspecified): the compound was called inactive in assay [1], in [16], in [2], in assay [3], in assay [4] and in [18]. The call in assay [5], in [6], in [7], in assay [10], in assay [11] and in assay [20] was inactive. Besides, the compound was classed as inactive in [14] and in assay [15]. For the same compound, in [19], the AC50 was 27.3 µM (active).
`COC(=O)/C=C\C(=O)OC`: the compound was called inactive in assay [1], in assay [16], in [4], in [18], in [5] and in [7]. Besides, the compound was called inactive in assay [19], in [9], in assay [11], in assay [20], in assay [13] and in assay [14]. Moreover, the result in assay [15] was inactive. Besides, in [3], the AC50 was 128 µM (active).
Regarding `Clc1ccc(Sc2cc(Cl)c(Cl)cc2Cl)cc1`, the compound was called inactive in assay [1], in [16], in [3], in assay [4], in [18] and in assay [5]. The outcome in [11], in assay [20], in assay [12], in [14] and in [15] was inactive. In addition, the AC50 in assay [9] was 7.54 µM (active).
